Sampled rows, rich in hits. Any-hit rate of the full collection: about 6.7%.
Mtb FBA inh = Mtb FBA enzyme inhibitors, primary screen, biochemical, fluorescence, strain H37Rv | Fructose-bisphosphate aldolase (Mycobacterium tuberculosis (strain ATCC 25618 / H37Rv)), … | purified M. tuberculosis FBA, fluorescence read-out | inhibition, % at 1 µM | 360,000 compounds, 2.3% hits | AID 588726, 2011; in the data active = inhibition above about 27%;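 note: 0% = vehicle and 100% = reference inhibitor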
Target sequence (P9WQA3 whole entry, looked up): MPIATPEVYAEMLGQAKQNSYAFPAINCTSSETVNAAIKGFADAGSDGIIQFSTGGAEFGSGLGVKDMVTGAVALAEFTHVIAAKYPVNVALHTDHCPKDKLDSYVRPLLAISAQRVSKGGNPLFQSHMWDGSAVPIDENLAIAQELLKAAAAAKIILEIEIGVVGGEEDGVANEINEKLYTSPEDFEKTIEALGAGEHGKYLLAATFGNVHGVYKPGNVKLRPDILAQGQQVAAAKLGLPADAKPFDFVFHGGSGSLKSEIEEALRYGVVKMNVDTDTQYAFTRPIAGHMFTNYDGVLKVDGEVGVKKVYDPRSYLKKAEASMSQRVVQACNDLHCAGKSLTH
Anthrax LF prot = Bacillus anthracis LF protease inhibitors, primary screen, biochemical, multiplex microsphere, MLPCN library | multiplex microsphere protease cleavage assay | Lethal factor (Bacillus anthracis), P15917 | 360,000 compounds, 0.12% hits | inhibition, % at 10 µM; note: plate controls were buffer without enzyme for full effect and enzyme alone for no effect
BoNT-A LC inh2 = BoNT/A light chain protease inhibitors, primary screen, biochemical, flow cytometry, MLPCN library; Botulinum neurotoxin type A light chain protease (Clostridium botulinum A str. ATCC 3502); inhibition, % at 10 µM; 360,000 compounds, 0.17% hits; multiplex microsphere protease substrate cleavage; AID 588499, 2011; note: plate controls were buffer without enzyme for full effect and enzyme alone for no effect
Autofluor counter = flagged as autofluorescent in microsphere protease counterscreen; fluorescence intensity (test concentration not listed); compound autofluorescence counterscreen, microsphere flow cytometry; hits give high values; 360,000 compounds, 3.1% hits; in the data active = fluorescence intensity above about 16000; inconclusive = no clear call, values can overlap the other calls
GDH-TPI inh = GDH-TPI coupling enzyme inhibitors, primary screen, artefact control for M. tuberculosis FBA inhibitor project, biochemical, absorbance, full deck. GDH-TPI coupled enzyme counterscreen, NADH absorbance. 360,000 compounds, 1.2% hits. AID 588335, 2011. inhibition, % at 4.8 µM; in the data active = inhibition above about 30%;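 note: 0% = DMSO wells and 100% = wells lacking the enzyme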
BoNT-F LC inh = BoNT/F light chain protease inhibitors, primary screen, biochemical, flow cytometry, MLPCN library | Botulinum neurotoxin type F light chain protease (Clostridium botulinum) | Multiplex microsphere protease cleavage assay | inhibition, % at 10 µM | 360,000 compounds, 0.22% hits | AID 588497, 2011; in the data active = inhibition above about 35%, passing the limit was not always enough; inconclusive = no clear call, values can overlap the other calls; note: plate controls were buffer without enzyme for full effect and enzyme alone for no effect
* marks the source's active call; other numbers are inactive results; u = inconclusive; x = no result given. Cut-off read from the data, not from the text of the source, unless noted: active = inhibition above about 30%; inconclusive = no clear call, values can overlap the other calls; inactive = below that.

SMILES | Mtb FBA inh | Anthrax LF prot | BoNT-A LC inh2 | Autofluor counter | GDH-TPI inh | BoNT-F LC inh
COc1ccc(CN2CCN(C3CCOCC3)CC2CCO)c(C)c1C (stereo not drawn) | -1 | -3 | 0 | 4318 | 5 | -7
O=C1CCN(Cc2ccccc2)C(=O)N1 | 1 | -4 | 0 | 4182 | 1 | 2
CCOC(=O)C1C(=O)NC(c2ccccc2)=NC1c1ccc(Cl)cc1 (stereo not drawn) | -2 | -2 | 2 | 22764* | 4 | 1
CC(=O)NCCn1c(SCC(=O)NCCC(C)C)nc2ccccc2c1=O | 0 | 0 | -4 | 23356* | 10 | -3
CCN(CC)c1ccc(C=Nc2ccccc2C)c(O)c1 | 2 | 34* | 51* | 6889 | 37* | 19
Cc1ccc(OCC(=O)N2N=C(C(F)(F)F)CC2(O)C(C)(C)C)cc1C (stereo not drawn) | -1 | -7 | 2 | 19845* | -6 | -1
O=C(CSc1nc2ccccc2s1)Nc1ncccn1 | -2 | -2 | -1 | 4879 | 13 | -12
CN(C)c1ccc(/C=N/NC(=O)c2ccc3nc[nH]c3c2)cc1 | -1 | -15 | u | 3499 | 56* | u
Cc1ccc(C)c(NC(=O)CNS(=O)(=O)c2ccccc2)c1 | 1 | -1 | u | 16924* | 0 | -3
CC1(C)OC(=O)N(CC(=O)Nc2ccccc2)C1(C)O (stereo not drawn) | 2 | -2 | 0 | 2609 | 0 | 4
S=c1[nH]nc(-c2ccccc2)n1/N=C/C=C/c1ccco1 | -2 | 0 | 1 | 2112 | 33* | 0
CSc1nc(-c2ccc(Cl)cc2)nn1C(=O)c1ccco1 | 2 | -5 | 0 | 2473 | 16 | -9
Nc1nnc(-c2cc3ccccc3oc2=O)s1 | 21 | 0 | -1 | 4215 | 14 | 3
O=C(NCCN1CCN(Cc2ccccc2Cl)CC1)Nc1ccccc1 | -1 | 1 | 2 | 23034* | 12 | 1
OC(COc1ccc2c(c1)OCO2)CN1CCN(c2ccc(F)cc2)CC1 (stereo not drawn) | 0 | -1 | 0 | 2217 | 6 | 1
Cc1ccccc1C(=O)N1CCC(C(=O)Nc2nc3ccc(F)cc3s2)CC1 | -5 | x | x | x | -2 | x
COC(=O)c1ccccc1NC(=O)N1CCN(C/C=C/c2ccccc2)CC1 | 1 | -2 | 0 | 20603* | -6 | -2
CCOc1ccccc1C(=O)Nc1ccccc1C(N)=O | -2 | -4 | u | 23043* | 4 | 2
CCc1ccc(Cn2nnc(C(=O)Nc3cccc(C)c3)c2N)cc1 | -1 | -10 | -1 | 6346 | 9 | -15
CCOC(=O)N=S(=O)(Oc1ccc([N+](=O)[O-])cc1)c1ccccc1 (stereo not drawn) | -1 | 1 | -1 | 7472 | 12 | 11
COc1cc(OC)cc(C(=O)Nc2ccccc2C(=O)N2CCCC2)c1 | 0 | 0 | 0 | 3316 | -4 | 0
CN(Cc1cnn(-c2ccccc2)c1)C(=O)c1ccc(S(=O)(=O)NCc2ccco2)cc1 | 1 | 4 | -1 | 3985 | 4 | -1
N#Cc1sc2nc(N3CCCCC3)c3c(c2c1N)CCCC3 | 11 | -2 | 0 | 2752 | 19 | 2
Cc1cc(C)c2c(c1)/C(=C/C(=O)c1ccc(Br)s1)C(=O)N2 | -1 | -5 | u | 21983* | -7 | -8
Cc1ccccc1C(=O)N/N=C/c1ccc(Sc2ccccn2)o1 | 1 | 2 | 0 | 1978 | 26 | -4
O/N=C1\CCCc2oc3c(c21)CCCC3 | 1 | -1 | 1 | 19892* | -1 | 2
CCOC(=O)CCc1c(C)c2ccc(OCc3ccc([N+](=O)[O-])cc3)cc2oc1=O | 8 | -2 | -1 | u | 2 | -4
O=C(NCCN1C(=O)S/C(=C\c2ccc(Cl)cc2)C1=O)c1ccc(F)c(S(=O)(=O)N2CCOCC2)c1 | -1 | 2 | 1 | 10557 | 4 | -6
